CIT2 TOR yeast: yeast TOR pathway CIT2-GFP modulation | S. cerevisiae CIT2-GFP strain, flow cytometry, 3 h; 100 means same as DMSO wells | GFP response vs DMSO, % at 10 µM | 0.065% of 320,000 active | AID 2029;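 active means GFP response relative to DMSO above a set limit, near the screen mean plus 3 SD, cut at about 150% in these data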;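 further: ratio of well median GFP fluorescence to mean of DMSO wells on the plate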
Myeloid diff 2: compounds promoting myeloid differentiation | ER-HoxA9 myeloid progenitors, lysozyme-GFP differentiation, flow cytometry | calls only at 10 µM | 1% of 360,000 active;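 active means normalized GFP-positive differentiation at or above the plate's own cutoff, the solvent-only control mean plus 3 SD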;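 further: cells exposed to compound for four days before flow analysis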
MEP2 TOR yeast: yeast TOR pathway MEP2-GFP modulation; S. cerevisiae MEP2-GFP strain, flow cytometry GFP, 3 h; 100% = DMSO control level; GFP response vs DMSO, % at 10 µM; 0.51% of 330,000 active; AID 2016;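 active means GFP response versus DMSO above a set limit, roughly screen mean plus 3 SD, cut at about 180% in these data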;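 further: median GFP fluorescence of the barcode-gated MEP2-GFP cells per well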
LAP4 TOR yeast: alters LAP4-GFP fluorescence in TOR pathway yeast screen | 0.34% of 320,000 active | S. cerevisiae LAP4-GFP multiplex, flow cytometry GFP, 3 h; median GFP as percent of DMSO wells | GFP response vs DMSO, % at 10 µM;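 active means GFP response vs DMSO above a set limit, about the screen mean plus 3 SD, cut at about 150% in these data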
RPL19A-GFP yeast: yeast TOR pathway RPL19A-GFP modulation; 0.3% of 330,000 active; percent response vs DMSO, % at 10 µM; S. cerevisiae RPL19A-GFP strain, flow cytometry, 3 h; hits give low values; AID 2025;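 active means percent response vs DMSO below 50%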;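 further: median channel GFP fluorescence of the barcoded RPL19A-GFP strain; ratio of sample median GFP to plate DMSO average so 100% = DMSO; lower means less RPL19A-GFP as with rapamycin TOR inhibition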
AGP1 TOR yeast: modulators of TOR pathway AGP1-GFP in S. cerevisiae; S. cerevisiae AGP1-GFP multiplex flow cytometry, 3 h; GFP as percent of DMSO wells; GFP response vs DMSO, % at 10 µM; 0.02% of 320,000 active; AID 2066;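 active means GFP response relative to DMSO above a set limit, near screen average plus 3 SD, cut at about 150% in these data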;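 further: median GFP channel fluorescence of the gated AGP1 strain per well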
Myeloid diff CP1: myeloid differentiation induction; shares compounds with Myeloid diff 2; ER-HoxA9 myeloid progenitors, GFP/Mac1 double-positive flow; 2% of 2,300 active; calls only;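 active means share of green or green-and-red cells above 9 and 9% in run 1 or 4 and 3% in run 2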
GFP autofluor: compound fluorescence in myeloid differentiation counter-screen | ER-HoxA9 myeloid progenitors, no estrogen, GFP autofluorescence flow cytometry; vehicle wells 0%, positive control 100% | shares compounds with Myeloid diff 2 | AID 651707 | fluorescence response, % (concentration not given with the values) | 7.4% of 2,300 active;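 active means over 5% cells positive for green fluorescent reporter, or over 2% positive for both it and APC stain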;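 further: range taken on the double positive population between DMSO and positive control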
Numbers without * were called inactive; i = inactive; u = inconclusive; x = no result given; + = active, no number. Rows were chosen to be rich in hits. Some 1.8% of all compounds tested hit in one or more screens of this group.

SMILES	CIT2 TOR yeast	Myeloid diff 2	MEP2 TOR yeast	LAP4 TOR yeast	RPL19A-GFP yeast	AGP1 TOR yeast	Myeloid diff CP1	GFP autofluor
CC1(C)Cn2c(nnc2-c2cccc(O)c2)S1	94	+	104	99	98	92	i	0
COC(=O)c1c(NC(=O)C2(C)Cc3ccccc3C(=O)O2)sc2c1CCCC2 (stereo unspecified)	88	+	96	118	94	96	i	0
COc1ccc(NC2CCCN(C(=O)CCN3CCCO3)C2)cc1 (stereo unspecified)	99	i	89	100	94	96	x	x
O=C(O)C1(c2ccccc2)CCN(S(=O)(=O)c2ccc(Cl)cc2)CC1	91	i	92	93	96	88	x	x
NC(=O)c1nn(-c2ccccc2)nc1N	87	i	90	92	99	96	x	x
COc1ccc(C(=O)NCCCc2nc3ccccc3n2Cc2ccccc2C)cc1OC	118	+	95	105	100	107	i	1
CN1CCN(c2ccc(C(F)(F)F)cc2NC(=O)Nc2ccccc2)CC1	98	i	88	88	93	94	x	x
COc1cc(NC(=O)CN2CCN(S(=O)(=O)c3ccc(C(C)C)cc3)CC2)cc(OC)c1	101	i	94	96	99	104	x	x
Cc1cc(/C=C2\Cc3ccccc3C2=O)c(C)n1-c1ccccc1	103	+	106	107	98	94	i	11*
O=C(NC(=S)Nc1ccc(O)cc1)c1ccccc1Cl	84	i	106	104	99	101	x	x
Cc1nnsc1S(=O)c1ccc(Cl)cc1 (stereo unspecified)	113	u	99	128	96	118	x	x
CCN(CC)S(=O)(=O)c1cccc(NC(=O)c2ccc(-n3nc(C)cc3C)cc2)c1	101	i	103	94	101	104	x	x
COc1ccccc1CN(C(=O)Cc1cccs1)C(C(=O)NC1CCCC1)c1ccncc1 (stereo unspecified)	62	i	90	90	108	68	i	0
CN(C)S(=O)(=O)Oc1ccsc1C(=O)Nc1cccc(Cl)c1Cl	102	i	99	106	99	102	i	0
CCCC(=O)C1=C(O)C(C(=O)OC)C(C)(C)CC1=Nc1ccccc1 (stereo unspecified)	u	i	u	u	77	89	i	0
O=C(Cc1cccc(NC(=O)C2CCN(C(=O)C3CCC3)CC2)c1)Nc1cccc(C(=O)N2CCCC2)c1	99	i	103	103	99	98	i	0
O=C(CCc1ccccc1)N/N=C/c1cc(Br)ccc1O	90	i	103	100	102	100	i	0
CCS(=O)(=O)c1ccc2c(c1)N(S(C)(=O)=O)CC(C(=O)NC1CC1)O2 (stereo unspecified)	97	+	102	107	101	104	i	2
CCOc1ccc(NS(=O)(=O)c2ccc(NS(=O)(=O)c3ccccc3)cc2)cc1	105	i	100	91	102	101	i	0
COCCn1c(SCC(=O)c2c[nH]c3ccccc23)nnc1-c1ccncc1	90	i	155	111	105	104	x	x
O=S(=O)(c1ccc(Cl)cc1)N1CCN(Cc2c[nH]c3ccccc23)CC1	105	i	98	103	99	102	i	0
Cc1nn(-c2ccccc2)c2sc(C(=O)NNC(=O)COc3ccccc3)cc12	103	+	97	95	101	102	i	0
COc1cccc(CNS(=O)(=O)c2ccccc2Br)c1OC	x	i	x	x	x	x	i	1
c1ccc(COCCCn2cc(-c3ccccc3)nn2)cc1	90	+	93	93	97	95	i	0
Cc1ccc(C(=O)N/N=C(\CC(C)C)c2ccccc2)cc1	107	i	101	89	98	97	x	x
SMILES	CIT2 TOR yeast	Myeloid diff 2	MEP2 TOR yeast	LAP4 TOR yeast	RPL19A-GFP yeast	AGP1 TOR yeast	Myeloid diff CP1	GFP autofluor
COc1ccc(C(C(=O)NC2CCCCC2)N(C(=O)c2csnn2)C2CC2)cc1 (stereo unspecified)	102	i	103	104	102	103	x	x
COCCCNC(=O)c1ccc(Cn2c(=O)c3ccccc3n(Cc3ccccc3C#N)c2=O)cc1	91	+	103	101	100	103	i	0
Cc1c(SCCO)c(=O)[nH]c2cc3c(cc12)OCO3	111	i	106	112	104	x	x	x
Cc1ccc(-n2c(CCc3ccccc3)nnc2SCC(=O)NCc2ccccc2)cc1C	103	i	108	102	100	111	x	x
Cn1cc(CN(CCCN2CCOCC2)C(=S)Nc2cccc(Cl)c2)c2ccccc21	94	+	94	89	97	96	i	0
N#CC1=C(N)Oc2n[nH]c(-c3ccccn3)c2C1c1c(F)cccc1Cl (stereo unspecified)	94	i	95	92	98	91	i	0
O=C(/C=C/[C@H]1O[C@@H](n2ccc(=O)[nH]c2=O)[C@H](O)[C@@H]1O)NCc1cccc2ccccc12	x	+	x	x	x	x	i	0
Oc1ccc(-c2cnc3c(Nc4cccc(OC(F)(F)C(F)F)c4)nccn23)cc1	x	+	x	x	x	x	i	0
CSc1nc(N)nc(SCC(=O)Nc2ccc(Cl)cc2)c1C#N	97	i	100	108	100	97	i	0
CCc1nc2c(OCc3ccc(C(=O)OC)cc3)cccn2c1N(C)C(=O)c1ccc(OC)cc1	x	i	x	x	x	x	x	x
CC(C)c1nc(CNC(=O)CC2C(=O)NCCN2Cc2ccccc2)cs1 (stereo unspecified)	x	i	x	x	x	x	i	0
Cc1cc(C(=O)COc2ccc(F)cc2Br)c(C)n1C1CC1	x	i	x	x	x	x	i	2
O=[N+]([O-])/C=C\c1ccc(N2CCOCC2)cc1	93	i	90	124	92	95	x	x
CSc1cccc(NC(=O)c2ccc(Cl)nc2)c1	101	i	94	118	83	88	i	0
CCC(=O)OCCn1c(Br)nc2c1c(=O)[nH]c(=O)n2C	107	i	97	98	96	102	x	x
COC(=O)CN1C(=O)C2(OCCCO2)c2cc(Br)ccc21	106	i	89	103	101	102	i	1
CC(=O)Nc1sc(C)c(C)c1C(=O)OCC(=O)Nc1ccc(S(N)(=O)=O)cc1	97	+	95	112	92	102	i	0
O=C(Nc1ccccc1O)c1ccc(NS(=O)(=O)c2cccc3cccnc23)cc1	96	i	103	103	97	99	i	0
